Measured values taken from PubChem BioAssay.
Active and inactive are the calls of the source.

Experiments:
[1] = molecular target: Albumin (Bos taurus) (UniProt P02769); experiment: bovine serum albumin binders on microarray, profiling panel, artefact control for SMM control protein annotation, biochemical, small-molecule microarray, Alexa647 label, 635/667 nm fluorescence (AID 1118); conditions: BSA-A647 binding, fluorescence 635 nm, higher = more signal;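 also: score merges 667 nm emission intensity and signal-to-noise per printed compound spot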
[2] = small-molecule microarray binders of probe aXIP, primary screen, biochemical, NeuroSMM set, 635/667 nm fluorescence (AID 1119); conditions: higher = more signal, called active from +8 up or from −8 down;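 also: probe is the protein aXip251-270 applied at 1 µg/mL to compound-printed slides; binding of probe to printed compounds measured as 667 nm fluorescence plus signal to noise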
[3] = small-molecule binders of probe aNOTCH3, primary screen, biochemical, small-molecule microarray, 635/667 nm fluorescence (AID 1120); conditions: higher = more signal;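 also: probe is a biotin-tagged antibody raised against NOTCH3 rather than NOTCH3 protein; score merges spot fluorescence near 667 nm with spot signal to noise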
[4] = small-molecule binders of probe aNOTCH2, primary screen, biochemical, small-molecule microarray, 635/667 nm fluorescence (AID 1121); conditions: higher = more signal;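 also: score merges feature fluorescence read at 667 nm with its signal to noise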
[5] = molecular target: Carbonic anhydrase 2 (Homo sapiens) (UniProt P00918); experiment: CAII small-molecule binders, profiling panel, biochemical, small-molecule microarray, Alexa647-labelled CAII (AID 1122); conditions: CAII-A647 binding fluorescence, higher = more signal
[6] = COS7 lysate on small-molecule microarray, probe aHis, 635 nm (AID 1123); conditions: COS7 cell lysate, fluorescence, higher = more signal;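 also: z-score combines 667nm fluorescence intensity with signal-to-noise per printed compound spot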
[7] = compound binding in COS7 lysate, probe aLAP1, primary screen, cell lysate, small-molecule microarray (AID 1124); conditions: probe aLAP1, fluorescence, higher = more signal;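 also: lysate comes from COS7 cells expressing LAP1 and is applied at 0.3 µg/mL; score merges spot fluorescence near 667 nm with signal-to-noise over triplicate slides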
[8] = system: Sam68 (KHDRBS1); experiment: Sam68 small-molecule binders, primary screen, biochemical, small-molecule microarray, 635 nm fluorescence (AID 1125); conditions: small-molecule microarray binding, higher = more signal;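 also: score merges 667 nm channel intensity with signal to noise over triplicate slides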
[9] = system: Chordin-like protein 2 (CHRDL2); experiment: CHRDL2 small-molecule binders, primary screen, biochemical, small-molecule microarray, 635 nm fluorescence (AID 1126); conditions: small-molecule microarray binding, fluorescence 635 nm; higher = more signal;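 also: printed compound slides probed with Chrdl2 protein at 4 µg/mL for 1 h at 4 C; score merges 667 nm emission intensity with signal to noise over three replicate slides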
[10] = molecular target: Concanavalin-A (Canavalia ensiformis) (UniProt P02866); experiment: ConA small-molecule binders, primary screen, artefact control for SMM control protein annotation, biochemical, small-molecule microarray, Alexa647 label, 635 nm (AID 1127); conditions: ConA-A647 binding fluorescence, higher = more signal;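 also: z combines 667 nm emission intensity with signal-to-noise across three replicate slides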
[11] = anti-His antibody binders, primary screen, artefact control for SMM control protein annotation, biochemical, small-molecule microarray, 635 nm fluorescence (AID 1128); conditions: anti-His Alexa647 antibody binding, higher = more signal;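 also: score merges feature fluorescence with signal-to-noise for each printed compound spot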
[12] = system: Human papillomavirus type 1a E7 protein (residues 1-88); experiment: HPV1a E7 small-molecule binders, primary screen, biochemical, small-molecule microarray, residues 1-88, 635 nm (AID 1129); conditions: small-molecule microarray binding, fluorescence 635 nm; higher = more signal
[13] = molecular target: Focal adhesion kinase 1 (Homo sapiens) (UniProt Q05397); experiment: small-molecule microarray binders of FAK, primary screen, biochemical, 635/667 nm fluorescence, BSA, DTT (AID 1130); conditions: PTK2 binding, 635 nm fluorescence, higher = more signal;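 also: composite of spot emission at 667 nm and signal to noise over triplicate slides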
[14] = system: Fibrinogen (Alexa647-labelled); experiment: fibrinogen binders on compound microarrays, profiling panel, artefact control for SMM control-protein annotation, biochemical, small-molecule microarray, 635/667 nm fluorescence (AID 1131); conditions: fibrinogen-A647 binding fluorescence, higher = more signal;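 also: z-score merges 667 nm fluorescence with per-spot signal-to-noise over triplicate slides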
[15] = molecular target: Follistatin (Homo sapiens) (UniProt P19883); experiment: follistatin binders on small-molecule microarrays, primary screen, biochemical, small-molecule microarray, 635/667 nm fluorescence (AID 1132); conditions: FST binding, 635 nm fluorescence, higher = more signal
[16] = molecular target: Fibroblast growth factor 2 (Homo sapiens) (UniProt P09038); experiment: FGF2 binders on small-molecule microarrays, primary screen, biochemical, small-molecule microarray, 635/667 nm fluorescence (AID 1133); conditions: small-molecule microarray binding, FGF2, fluorescence 635/667; higher = more signal
[17] = mitochondrial membrane potential change in A549 cells, profiling panel, cell-based, JC-1 fluorescence, basal, 24 h, 100 nL (AID 1138); conditions: higher = more signal;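 also: A549 lung adenocarcinoma cells under basal conditions with no added stimulus; test concentration not given here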
[18] = system: Lefty1; experiment: Lefty1 binders on small-molecule microarrays, primary screen, biochemical, small-molecule microarray, 635/667 nm fluorescence (AID 1139); conditions: small-molecule microarray binding, fluorescence 635/667; higher = more signal
[19] = system: wheat germ agglutinin (Triticum aestivum), Alexa647-labelled; experiment: wheat germ agglutinin binders on compound microarrays, profiling panel, artefact control for SMM control-protein annotation, biochemical, small-molecule microarray, 635/667 nm fluorescence (AID 1140); conditions: WGA-A647 binding, 635 nm fluorescence, higher = more signal;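 also: score merges 667 nm feature emission with signal to noise over triplicate slides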
[20] = molecular target: Luciferin 4-monooxygenase (Photinus pyralis) (UniProt P08659); experiment: firefly luciferase enzyme inhibitors, primary screen, biochemical, luminescence, purified enzyme, 2006 set (AID 1141); conditions: SteadyGlo luminescence, 30 min, higher = more signal, called active from +8 up or from −8 down;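 also: cell-free assay with purified firefly luciferase at 100 ng per well in PBS; test concentration not given here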
Chain of Luciferin 4-monooxygenase (Photinus pyralis) (P08659 whole entry, looked up): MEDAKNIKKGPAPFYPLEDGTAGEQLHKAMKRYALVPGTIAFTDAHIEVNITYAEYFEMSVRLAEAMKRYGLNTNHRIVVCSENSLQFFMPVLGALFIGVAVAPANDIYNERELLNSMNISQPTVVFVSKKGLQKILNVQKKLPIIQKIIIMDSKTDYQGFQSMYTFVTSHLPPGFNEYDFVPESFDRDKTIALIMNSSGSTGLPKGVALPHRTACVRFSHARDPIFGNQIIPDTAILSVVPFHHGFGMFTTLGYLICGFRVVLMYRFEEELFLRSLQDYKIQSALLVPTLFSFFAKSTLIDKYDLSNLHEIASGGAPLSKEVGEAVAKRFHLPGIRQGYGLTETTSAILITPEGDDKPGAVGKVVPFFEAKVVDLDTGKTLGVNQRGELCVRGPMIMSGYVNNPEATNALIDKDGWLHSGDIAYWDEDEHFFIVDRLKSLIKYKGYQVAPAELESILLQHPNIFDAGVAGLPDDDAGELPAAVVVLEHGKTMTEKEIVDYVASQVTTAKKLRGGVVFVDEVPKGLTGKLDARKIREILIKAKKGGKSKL

Chain of Follistatin (Homo sapiens) (P19883 whole entry, looked up): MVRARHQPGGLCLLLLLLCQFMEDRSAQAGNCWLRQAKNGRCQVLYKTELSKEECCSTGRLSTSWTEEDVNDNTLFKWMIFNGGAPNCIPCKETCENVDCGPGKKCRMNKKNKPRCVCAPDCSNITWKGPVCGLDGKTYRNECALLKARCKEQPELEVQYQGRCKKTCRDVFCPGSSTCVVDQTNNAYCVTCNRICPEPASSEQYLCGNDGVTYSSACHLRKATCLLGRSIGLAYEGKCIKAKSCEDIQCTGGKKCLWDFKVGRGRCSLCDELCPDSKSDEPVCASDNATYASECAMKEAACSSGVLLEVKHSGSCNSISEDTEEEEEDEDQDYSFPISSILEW
Chain of Focal adhesion kinase 1 (Homo sapiens) (Q05397 whole entry, looked up): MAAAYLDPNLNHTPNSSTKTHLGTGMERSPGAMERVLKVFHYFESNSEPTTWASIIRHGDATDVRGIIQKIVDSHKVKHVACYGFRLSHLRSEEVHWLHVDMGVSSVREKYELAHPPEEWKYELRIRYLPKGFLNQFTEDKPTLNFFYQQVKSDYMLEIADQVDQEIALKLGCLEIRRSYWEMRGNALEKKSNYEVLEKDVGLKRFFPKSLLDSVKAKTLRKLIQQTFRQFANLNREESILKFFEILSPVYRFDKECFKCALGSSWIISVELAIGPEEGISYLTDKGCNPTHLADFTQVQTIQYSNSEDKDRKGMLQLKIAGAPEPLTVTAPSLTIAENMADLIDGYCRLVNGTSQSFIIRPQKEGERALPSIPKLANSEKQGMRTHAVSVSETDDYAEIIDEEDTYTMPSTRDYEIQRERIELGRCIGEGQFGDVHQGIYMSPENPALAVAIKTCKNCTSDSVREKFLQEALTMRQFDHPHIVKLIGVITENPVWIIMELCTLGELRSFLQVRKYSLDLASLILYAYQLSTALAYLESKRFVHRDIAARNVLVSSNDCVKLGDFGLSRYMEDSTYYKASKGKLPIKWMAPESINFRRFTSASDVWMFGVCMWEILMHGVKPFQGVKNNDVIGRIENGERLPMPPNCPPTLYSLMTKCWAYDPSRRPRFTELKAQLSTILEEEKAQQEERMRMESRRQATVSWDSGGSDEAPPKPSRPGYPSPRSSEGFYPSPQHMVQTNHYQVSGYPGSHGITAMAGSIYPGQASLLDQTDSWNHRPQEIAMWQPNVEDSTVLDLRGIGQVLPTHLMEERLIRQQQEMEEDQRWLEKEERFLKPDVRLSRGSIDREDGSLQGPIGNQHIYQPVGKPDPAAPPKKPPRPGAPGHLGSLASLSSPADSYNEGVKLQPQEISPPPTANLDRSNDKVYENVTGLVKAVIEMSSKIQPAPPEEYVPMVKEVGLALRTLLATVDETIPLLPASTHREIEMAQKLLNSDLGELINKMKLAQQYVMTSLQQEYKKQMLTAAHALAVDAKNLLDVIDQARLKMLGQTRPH
Chain of Albumin (Bos taurus) (P02769 whole entry, looked up): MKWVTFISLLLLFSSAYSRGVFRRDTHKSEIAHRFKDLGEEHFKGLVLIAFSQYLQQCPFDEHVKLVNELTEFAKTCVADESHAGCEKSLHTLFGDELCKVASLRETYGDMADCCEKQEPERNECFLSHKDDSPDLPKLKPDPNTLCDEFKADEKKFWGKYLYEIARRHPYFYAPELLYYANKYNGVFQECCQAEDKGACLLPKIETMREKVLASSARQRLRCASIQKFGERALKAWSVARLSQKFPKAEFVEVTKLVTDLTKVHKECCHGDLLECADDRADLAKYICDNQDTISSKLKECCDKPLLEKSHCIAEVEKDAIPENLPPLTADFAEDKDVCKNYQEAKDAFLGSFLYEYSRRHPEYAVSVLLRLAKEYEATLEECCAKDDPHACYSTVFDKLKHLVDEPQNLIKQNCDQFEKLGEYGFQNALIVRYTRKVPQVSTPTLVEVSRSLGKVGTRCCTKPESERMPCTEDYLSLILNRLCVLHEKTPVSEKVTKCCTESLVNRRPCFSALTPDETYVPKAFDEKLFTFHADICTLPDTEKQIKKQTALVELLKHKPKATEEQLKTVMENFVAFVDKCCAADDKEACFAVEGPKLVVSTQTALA
Chain of Concanavalin-A (Canavalia ensiformis) (P02866 whole entry, looked up): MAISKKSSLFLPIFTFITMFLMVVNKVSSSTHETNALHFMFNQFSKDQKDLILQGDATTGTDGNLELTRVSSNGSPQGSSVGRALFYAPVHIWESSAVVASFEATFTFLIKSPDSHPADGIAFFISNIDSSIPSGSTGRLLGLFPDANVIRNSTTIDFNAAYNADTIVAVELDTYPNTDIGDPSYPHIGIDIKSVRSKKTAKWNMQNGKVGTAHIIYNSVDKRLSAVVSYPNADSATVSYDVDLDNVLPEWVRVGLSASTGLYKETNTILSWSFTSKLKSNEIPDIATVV
Chain of Fibroblast growth factor 2 (Homo sapiens) (P09038 whole entry, looked up): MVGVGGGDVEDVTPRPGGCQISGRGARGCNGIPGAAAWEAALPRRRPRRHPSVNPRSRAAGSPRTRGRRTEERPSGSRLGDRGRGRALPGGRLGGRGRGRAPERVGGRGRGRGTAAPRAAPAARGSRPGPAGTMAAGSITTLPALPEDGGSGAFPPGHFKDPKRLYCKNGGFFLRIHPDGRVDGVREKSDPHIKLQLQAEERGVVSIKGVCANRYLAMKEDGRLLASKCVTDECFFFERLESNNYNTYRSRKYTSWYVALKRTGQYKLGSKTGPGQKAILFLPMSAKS

SMILES | composite z-score [1] | composite Z-score [2] | composite z-score [3] | composite z-score [4] | composite z-score [5] | composite z-score [6] | composite z-score [7] | composite z-score [8] | composite z-score [9] | composite z-score [10] | composite z-score [11] | composite z-score [12] | composite z-score [13] | composite z-score [14] | composite z-score [15] | composite z-score [16] | z-score [17] | composite z-score [18] | composite z-score [19] | z-score [20]
C[C@]12C(=O)N(CCCCCCO)[C@@H]3C(=O)N(c4ccc(Cl)cc4)CC=CC31O[C@@H]1/C=C\CCCOC(=O)C12 (stereo not given in full) | 0.377 | 1.82 (inactive) | -0.16 | -0.136 | 0.695 | 2.08 | -0.133 | 0.488 | -1.75 | -0.403 | 0.0039 | -0.401 | 0.657 | -2.42 | -0.448 | -1.12 | 0.846 | -0.408 | 0.608 | -1.64 (inactive)
C=CC[C@@]1(C(=O)O)N=C(c2ccc(OCCCO)cc2)O[C@@H]1c1ccccc1 | 0.771 | 1.76 (inactive) | -0.293 | 0.247 | 0.527 | 2.71 | 0.724 | 0.732 | -0.713 | -0.587 | 3.53 | 1.15 | 0.3 | -0.184 | -0.759 | -0.893 | 0.959 | -0.726 | 1.27 | -0.171 (inactive)
COc1cc2c(cc1O)C(C)N(Cc1cc3c(cc1Br)OCO3)CC2 (stereo not given) | -0.0769 | 2.1 (inactive) | -0.119 | -0.0924 | 0.887 | 0.578 | 0.349 | -0.309 | -0.55 | -0.251 | -0.408 | -1.4 | -0.618 | -1.01 | -0.381 | -0.437 | -0.472 | -0.46 | -0.55 | -0.499 (inactive)
CC(C)CCC[C@@H](C)[C@H]1CC[C@@]2(C)C3=C(CC[C@]12C)[C@@]1(C)CC[C@H](OC(=O)c2ccc(Br)cc2)C(C)(C)C1CC3 (stereo not given in full) | -0.0217 | -0.174 (inactive) | 0.173 | -0.117 | 0.108 | -0.28 | 0.432 | 0.28 | 0.498 | 0.291 | -0.242 | 0.595 | -0.172 | 0.487 | 0.485 | 0.508 | 0.367 | 0.573 | 0.538 | -1.28 (inactive)
CC(C)N1CC=CC23O[C@@H]4C=CCOC(=O)[C@@H]4[C@H]2C(=O)N(C(C)CO)[C@@H]3C1=O (stereo not given in full) | -0.385 | 0.365 (inactive) | -0.149 | -0.0891 | 0.406 | 0.0561 | 1.06 | -0.876 | -1.03 | 0.261 | -0.221 | -0.915 | -0.202 | -0.179 | -0.901 | -0.678 | -0.374 | -0.941 | -0.158 | 0.169 (inactive)
CN(C)CCCCNC(=O)[C@H]1C[C@H]2C(=O)N[C@@H](CCCCN(C)C)C(=O)N2[C@H]1c1cccc(OCCO)c1 | 0.418 | -1 (inactive) | 0.0691 | -0.237 | 0.18 | 2.21 | 0.518 | 1.31 | 1.39 | 1.14 | 1.1 | 0.603 | 0.29 | 0.877 | 1.3 | 1.23 | -0.0557 | 1.64 | 1.02 | 0.709 (inactive)
COC(=O)c1c(CC[C@@H](CO)NC(=O)N[C@H](Cn2cc(-c3ccccc3C)nn2)C(C)C)oc(C(C)=O)c1C(=O)OC | 0.119 | -0.115 (inactive) | -0.0731 | -0.075 | 0.0708 | -0.363 | -0.108 | -1.08 | -0.767 | 0.43 | 0.0233 | -0.0523 | 0.14 | 0.335 | -0.505 | -0.37 | -0.704 | -0.0683 | 0.567 | 0.379 (inactive)
Cc1ccc(S[C@]2(C(=O)NC3CC3)CC(=O)N(Cc3ccccc3Cl)[C@@H]2c2ccc(CO)cc2I)cc1 | 0.257 | 0.331 (inactive) | -0.0967 | -0.0419 | 0.68 | 2.52 | 0.944 | 1.13 | 0.506 | 0.904 | 2.99 | 1.05 | 1.31 | 0.811 | 1.45 | 1.67 | 0.677 | 0.101 | 0.277 | 0.352 (inactive)
Cc1ccc(S[C@]2(C(=O)NCc3ccccc3)CC(=O)N(C(C)C)[C@@H]2c2ccc(CO)cc2I)cc1 | 0.838 | 0.46 (inactive) | -0.221 | -0.0268 | 0.304 | 2.56 | 0.704 | -0.29 | -1.59 | -1.29 | 0.257 | -0.0754 | -0.19 | -0.956 | -0.289 | -1.04 | -0.224 | -1.17 | -0.0961 | 0.667 (inactive)
Cc1c(NC(=O)/C(C#N)=C/C=C/c2ccc(N(C)C)cc2)c(=O)n(-c2ccccc2)n1C | 0.376 | 1.02 (inactive) | 0.308 | 0.292 | 0.456 | 2.54 | -0.154 | 1.22 | 0.568 | 1.1 | 1.61 | 1.18 | 0.0505 | 0.449 | 0.763 | 0.492 | 1.43 | 0.517 | 1.04 | -3.99 (inactive)
CC(C)NC(=O)[C@@]1(C)c2ccccc2C(=O)N(C(C)C)[C@H]1c1ccc(CO)cc1 | 0.177 | 0.22 (inactive) | -0.471 | -0.132 | 0.541 | 2.61 | -0.217 | 0.121 | -2.33 | -0.233 | -0.398 | -0.259 | 0.0394 | -0.66 | -0.75 | -0.516 | -0.413 | -1.05 | -0.465 | -0.682 (inactive)
